Assay results reported in the supplement of paper PMC10849652.
Of roughly 7,900 targets only a part is listed; those with a hit were picked by preference. About 0.6% of all pairs of compound and target were hits. Unmarked numbers belong to inactive results.

Key:
Test in all cases: log2 fold change, soluble protein after heating vs DMSO (PISA); higher = thermal stabilisation; K562 cells, 10 uM, 30 min; active = over 0.2 and 3.5 SD of the protein, either way, in both replicates (recomputed)
[1] = compound: Cc1ccc(NC(=O)c2ccc(CN3CC[C@H](N(C)C)C3)c(C(F)(F)F)c2)cc1Nc1nccc(-c2cncnc2)n1 [bafetinib]
Method in brief: (§1)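 K562 cells at 2×10^6 cells/mL were treated with 10 μM compound for 30 min. Aliquots were heated for 3 min across 48°C-58°C, pooled, and extracted in PBS with 0.5% NP-40 at 4°C; soluble protein was the supernatant after 21,000xg for 90 min. Soluble protein was quantified by TMTpro 16plex LC-MS/MS with channel sums equalised, and reported as log2 fold change in thermal stability against DMSO controls, with values from duplicates.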

[2] = compound: Cc1cccc(CC(=O)N2CCc3c2ccc(-c2cn(C)c4ncnc(N)c24)c3F)n1
Method in brief: as §1

[3] = compound: Cc1cn(-c2cc(NC(=O)c3ccc(C)c(Nc4nccc(-c5cccnc5)n4)c3)cc(C(F)(F)F)c2)cn1 [nilotinib]
Method in brief: as §1

[4] = compound: Cc1nc(Nc2n[nH]c3c2CN(C(=O)N[C@H](CN(C)C)c2ccccc2)C3(C)C)c2sccc2n1
Method in brief: as §1

[5] = compound: Cc1nc(Nc2ncc(C(=O)Nc3c(C)cccc3Cl)s2)cc(N2CCN(CCO)CC2)n1 [dasatinib]
Method in brief: as §1

[6] = compound: Cc1ncc(-c2ccnc(Nc3ccc(S(C)(=O)=O)cc3)n2)n1C(C)C
Method in brief: as §1

[7] = compound: Cn1cc(-c2ccc3c(c2)CCN3C(=O)Cc2cccc(C(F)(F)F)c2)c2c(N)ncnc21
Method in brief: as §1

[8] = compound: Cn1cc(-c2ccc3nnc(C(F)(F)c4ccc5ncccc5c4)n3n2)cn1
Method in brief: as §1

[9] = compound: Cn1cncc1[C@@](N)(c1ccc(Cl)cc1)c1ccc2c(c1)c(-c1cccc(Cl)c1)cc(=O)n2C [tipifarnib]
Method in brief: as §1

[10] = compound: FC(F)(F)c1ccc(/C=C/c2nc(COc3ccc(CCCCn4ccnn4)cc3)co2)cc1 [mubritinib]
Method in brief: as §1

[11] = compound: NC(=O)Nc1cc(-c2cccc(F)c2)sc1C(=O)N[C@H]1CCCNC1
Method in brief: as §1

[12] = compound: NC(=O)c1cnc(N[C@@H]2CCCC[C@@H]2N)nc1Nc1cccc(-n2nccn2)c1
Method in brief: as §1

[13] = compound: NC1(c2ccc(-c3nc4ccn5c(=O)[nH]nc5c4cc3-c3ccccc3)cc2)CCC1
Method in brief: as §1

[14] = compound: NCC(=O)Nc1ccc(-n2nc(C(F)(F)F)cc2-c2ccc3c(ccc4ccccc43)c2)cc1
Method in brief: as §1

[15] = compound: Nc1ccccc1NC(=O)c1ccc(CNC(=O)OCc2cccnc2)cc1 [entinostat]
Method in brief: as §1

[16] = compound: O=C(CCCCCCC(=O)Nc1ccccc1)NO [vorinostat]
Method in brief: as §1

[17] = compound: O=C(CCCCCCNC(=O)c1cnc(N(c2ccccc2)c2ccccc2Cl)nc1)NO [citarinostat]
Method in brief: as §1

[18] = compound: O=C(O)c1ccc2c(c1)nc(Nc1cccc(Cl)c1)c1ccncc12 [silmitasertib]
Method in brief: as §1

[19] = compound: O=C1NC(=O)C(c2cnc3ccccn23)=C1c1cn2c3c(cc(F)cc13)CN(C(=O)N1CCCCC1)CC2
Method in brief: as §1

[20] = compound: c1cc(OCCN2CCCCC2)cc(-c2n[nH]c3ccc(-c4nnc[nH]4)cc23)c1
Method in brief: as §1

Chain of UniProt Q66K14 (Q66K14 whole entry, looked up): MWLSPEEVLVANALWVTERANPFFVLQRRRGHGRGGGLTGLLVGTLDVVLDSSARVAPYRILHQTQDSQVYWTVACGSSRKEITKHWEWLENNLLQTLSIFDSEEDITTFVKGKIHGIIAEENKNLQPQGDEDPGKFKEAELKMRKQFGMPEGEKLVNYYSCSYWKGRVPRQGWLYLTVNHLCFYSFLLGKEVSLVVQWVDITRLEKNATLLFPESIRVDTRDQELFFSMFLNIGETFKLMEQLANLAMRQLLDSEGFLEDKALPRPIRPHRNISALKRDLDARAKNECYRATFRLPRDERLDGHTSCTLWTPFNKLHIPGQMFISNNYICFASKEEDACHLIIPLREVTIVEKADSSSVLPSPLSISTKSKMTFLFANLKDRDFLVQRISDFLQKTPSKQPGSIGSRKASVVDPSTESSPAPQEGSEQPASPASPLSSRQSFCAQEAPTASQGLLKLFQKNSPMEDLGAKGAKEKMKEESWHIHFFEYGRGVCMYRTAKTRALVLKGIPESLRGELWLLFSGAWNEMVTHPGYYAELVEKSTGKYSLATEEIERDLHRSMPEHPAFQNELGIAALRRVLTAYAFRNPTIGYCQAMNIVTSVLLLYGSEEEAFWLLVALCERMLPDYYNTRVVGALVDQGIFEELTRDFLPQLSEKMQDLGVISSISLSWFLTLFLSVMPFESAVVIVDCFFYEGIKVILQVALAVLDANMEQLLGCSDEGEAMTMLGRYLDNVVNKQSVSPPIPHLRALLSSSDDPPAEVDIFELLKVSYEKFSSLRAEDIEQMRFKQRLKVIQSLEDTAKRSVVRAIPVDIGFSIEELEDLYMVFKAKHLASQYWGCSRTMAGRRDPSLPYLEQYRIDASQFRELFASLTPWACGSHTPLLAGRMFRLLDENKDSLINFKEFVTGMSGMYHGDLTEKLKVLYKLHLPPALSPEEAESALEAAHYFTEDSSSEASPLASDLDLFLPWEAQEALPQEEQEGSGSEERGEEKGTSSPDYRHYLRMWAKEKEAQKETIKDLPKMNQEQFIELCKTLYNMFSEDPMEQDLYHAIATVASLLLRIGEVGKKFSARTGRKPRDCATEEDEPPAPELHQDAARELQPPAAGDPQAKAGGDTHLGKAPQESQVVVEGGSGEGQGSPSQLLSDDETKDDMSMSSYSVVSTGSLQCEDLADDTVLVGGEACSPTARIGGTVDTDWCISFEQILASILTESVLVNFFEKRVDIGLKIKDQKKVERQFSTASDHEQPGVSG
Chain of UniProt Q9Y5M8 (Q9Y5M8 whole entry, looked up): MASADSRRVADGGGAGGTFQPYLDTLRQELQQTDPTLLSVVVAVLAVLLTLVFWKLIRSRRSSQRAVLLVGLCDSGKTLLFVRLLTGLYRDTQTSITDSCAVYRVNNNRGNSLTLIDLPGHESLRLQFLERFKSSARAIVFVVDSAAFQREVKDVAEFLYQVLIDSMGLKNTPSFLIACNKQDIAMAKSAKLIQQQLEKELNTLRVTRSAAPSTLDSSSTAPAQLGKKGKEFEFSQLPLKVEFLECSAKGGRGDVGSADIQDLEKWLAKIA
Chain of UniProt Q9NY26 (Q9NY26 whole entry, looked up): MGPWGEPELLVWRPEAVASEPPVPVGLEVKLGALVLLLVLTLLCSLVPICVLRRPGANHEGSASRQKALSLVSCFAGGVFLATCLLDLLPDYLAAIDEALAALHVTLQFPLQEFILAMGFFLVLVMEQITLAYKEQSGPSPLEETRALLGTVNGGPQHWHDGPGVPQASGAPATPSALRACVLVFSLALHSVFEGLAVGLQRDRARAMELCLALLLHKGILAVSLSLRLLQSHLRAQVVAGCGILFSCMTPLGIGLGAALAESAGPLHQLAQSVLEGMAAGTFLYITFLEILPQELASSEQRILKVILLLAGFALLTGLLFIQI
Chain of UniProt Q9P289 (Q9P289 whole entry, looked up): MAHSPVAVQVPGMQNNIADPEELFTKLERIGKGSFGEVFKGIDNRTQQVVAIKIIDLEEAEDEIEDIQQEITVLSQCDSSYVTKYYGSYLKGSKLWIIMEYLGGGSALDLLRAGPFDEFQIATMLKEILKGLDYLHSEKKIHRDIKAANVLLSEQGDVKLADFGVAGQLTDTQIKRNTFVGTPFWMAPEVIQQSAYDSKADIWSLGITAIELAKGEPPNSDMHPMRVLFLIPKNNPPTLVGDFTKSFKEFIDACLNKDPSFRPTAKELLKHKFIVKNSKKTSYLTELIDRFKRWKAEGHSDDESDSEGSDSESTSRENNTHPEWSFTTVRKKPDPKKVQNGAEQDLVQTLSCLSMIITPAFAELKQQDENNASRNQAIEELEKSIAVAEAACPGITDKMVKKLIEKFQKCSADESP
Chain of UniProt Q8NEW0 (Q8NEW0 whole entry, looked up): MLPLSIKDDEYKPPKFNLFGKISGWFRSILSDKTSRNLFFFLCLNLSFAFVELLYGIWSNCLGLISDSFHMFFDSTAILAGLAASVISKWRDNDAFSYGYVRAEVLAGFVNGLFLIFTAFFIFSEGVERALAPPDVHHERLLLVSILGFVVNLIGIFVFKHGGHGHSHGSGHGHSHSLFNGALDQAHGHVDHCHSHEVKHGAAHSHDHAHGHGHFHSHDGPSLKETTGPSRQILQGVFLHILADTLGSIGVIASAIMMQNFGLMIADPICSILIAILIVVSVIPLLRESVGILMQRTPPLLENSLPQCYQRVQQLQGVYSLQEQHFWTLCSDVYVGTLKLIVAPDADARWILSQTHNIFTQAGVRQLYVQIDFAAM
Chain of UniProt O76062 (O76062 whole entry, looked up): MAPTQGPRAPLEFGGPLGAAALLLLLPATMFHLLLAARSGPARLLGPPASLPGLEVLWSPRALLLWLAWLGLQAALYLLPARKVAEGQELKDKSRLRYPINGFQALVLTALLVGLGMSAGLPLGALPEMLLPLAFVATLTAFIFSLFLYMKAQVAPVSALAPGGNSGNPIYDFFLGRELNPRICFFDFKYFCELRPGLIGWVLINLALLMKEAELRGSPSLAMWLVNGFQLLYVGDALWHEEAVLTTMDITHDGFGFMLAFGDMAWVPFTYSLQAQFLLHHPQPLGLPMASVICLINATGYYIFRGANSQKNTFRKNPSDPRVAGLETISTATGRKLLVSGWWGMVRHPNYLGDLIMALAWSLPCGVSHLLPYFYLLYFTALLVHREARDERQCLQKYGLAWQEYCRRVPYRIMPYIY
Chain of UniProt Q9NYB0 (Q9NYB0 whole entry, looked up): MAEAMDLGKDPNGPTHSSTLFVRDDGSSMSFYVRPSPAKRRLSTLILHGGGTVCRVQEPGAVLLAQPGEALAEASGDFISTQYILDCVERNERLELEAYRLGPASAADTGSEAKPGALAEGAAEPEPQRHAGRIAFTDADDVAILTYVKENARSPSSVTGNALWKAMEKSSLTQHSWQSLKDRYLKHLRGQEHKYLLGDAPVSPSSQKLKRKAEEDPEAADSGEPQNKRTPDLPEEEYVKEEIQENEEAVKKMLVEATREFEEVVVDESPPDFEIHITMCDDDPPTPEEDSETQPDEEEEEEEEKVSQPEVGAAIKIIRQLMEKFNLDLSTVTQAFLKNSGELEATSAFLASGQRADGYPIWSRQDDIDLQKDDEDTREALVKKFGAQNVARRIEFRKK
Chain of UniProt O95772 (O95772 whole entry, looked up): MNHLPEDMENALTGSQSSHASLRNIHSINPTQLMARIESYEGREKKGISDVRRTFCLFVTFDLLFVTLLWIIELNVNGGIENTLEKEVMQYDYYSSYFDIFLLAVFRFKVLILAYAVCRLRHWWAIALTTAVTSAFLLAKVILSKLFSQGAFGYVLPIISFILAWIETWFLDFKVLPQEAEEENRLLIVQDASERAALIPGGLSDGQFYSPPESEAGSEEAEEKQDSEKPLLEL
Chain of UniProt P62318 (P62318 whole entry, looked up): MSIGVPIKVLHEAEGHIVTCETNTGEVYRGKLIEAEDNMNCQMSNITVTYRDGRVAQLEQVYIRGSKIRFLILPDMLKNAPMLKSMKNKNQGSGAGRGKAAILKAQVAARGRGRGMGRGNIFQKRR
Chain of UniProt P08579 (P08579 whole entry, looked up): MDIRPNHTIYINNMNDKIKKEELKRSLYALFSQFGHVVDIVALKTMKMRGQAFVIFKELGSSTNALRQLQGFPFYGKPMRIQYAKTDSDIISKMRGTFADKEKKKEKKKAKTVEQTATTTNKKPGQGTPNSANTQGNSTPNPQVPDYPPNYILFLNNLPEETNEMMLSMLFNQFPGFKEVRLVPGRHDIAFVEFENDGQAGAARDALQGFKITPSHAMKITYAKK
Chain of UniProt Q96BW9 (Q96BW9 whole entry, looked up): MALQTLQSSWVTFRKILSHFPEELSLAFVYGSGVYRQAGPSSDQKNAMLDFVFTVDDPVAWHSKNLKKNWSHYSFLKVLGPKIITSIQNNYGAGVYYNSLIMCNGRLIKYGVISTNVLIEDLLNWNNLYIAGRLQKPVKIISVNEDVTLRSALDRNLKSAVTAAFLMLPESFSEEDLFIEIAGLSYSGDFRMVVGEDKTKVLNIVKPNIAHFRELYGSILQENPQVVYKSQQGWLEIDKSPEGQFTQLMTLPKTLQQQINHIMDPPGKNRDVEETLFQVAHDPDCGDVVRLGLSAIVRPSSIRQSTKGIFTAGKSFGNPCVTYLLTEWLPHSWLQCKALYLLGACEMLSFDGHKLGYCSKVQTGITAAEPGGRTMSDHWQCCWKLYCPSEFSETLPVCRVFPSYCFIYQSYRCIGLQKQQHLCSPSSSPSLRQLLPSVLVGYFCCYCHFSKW
Chain of UniProt P63165 (P63165 whole entry, looked up): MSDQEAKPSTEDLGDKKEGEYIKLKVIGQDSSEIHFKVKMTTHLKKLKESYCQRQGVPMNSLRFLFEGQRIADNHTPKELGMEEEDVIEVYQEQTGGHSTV

Target	log2 fold change [1]	log2 fold change [2]	log2 fold change [3]	log2 fold change [4]	log2 fold change [5]	log2 fold change [6]	log2 fold change [7]	log2 fold change [8]	log2 fold change [9]	log2 fold change [10]	log2 fold change [11]	log2 fold change [12]	log2 fold change [13]	log2 fold change [14]	log2 fold change [15]	log2 fold change [16]	log2 fold change [17]	log2 fold change [18]	log2 fold change [19]	log2 fold change [20]
TERF2IP (UniProt Q9NYB0)	-0.051	-0.008	-0.006	-0.163	-0.028	-0.128	-0.078	-0.033	0.074	-0.014	0.009	-0.132	0.007	-0.018	0.061	0.041	0.068	0.121	-0.051	-0.073
SNRPB2 (UniProt P08579)	-0.034	-0.081	0.04	0.048	0.075	0.135	-0.116	-0.025	0.084	0.045	0.047	-0.012	0.03	0.038	-0.016	-0.027	0.023	0.051	0.046	-0.034
SRPRB (UniProt Q9Y5M8)	0.107	0.14	0.035	0.026	-0.094	0.121	0.076	0.031	-0.123	0.134	0.048	0.028	-0.056	-0.038	0.045	0.029	0.029	-0.007	-0.014	0.045
SNRPD3 (UniProt P62318)	0.013	-0.077	0.034	0.077	0.08	0.107	-0.097	-0.06	0.024	0.011	0.034	-0.01	0.025	0.013	-0.059	-0.067	-0.019	0.092	0.271 (active)	-0.055
SREK1 isoform 2 (UniProt Q8WXA9)	0.07	0.015	0.156	-0.593 (active)	-0.095	0.005	-0.006	-0.11	0.031	0.063	0.194	-0.068	0.03	-0.208	0.012	0.05	0.129	-0.148	0.059	-0.213
STK26 (UniProt Q9P289)	-0.057	0.026	-0.089	0.198	-0.319 (active)	-0.057	-0.058	0.015	-0.036	-0.036	0.07	-0.005	-0.111	-0.057	-0.063	0.034	0.092	0.069	-0.017	-0.007
STEAP3 isoform 2 (UniProt Q658P3)	-0.044	0.058	-0.001	-0.061	-0.028	0.03	0.039	0.11	-0.085	-0.034	-0.13	0.076	-0.042	-0.006	0.008	0.086	0.013	0	-0.028	-0.082
SUMO1 (UniProt P63165)	-0.071	-0.023	-0.022	-0.078	0.041	-0.04	-0.209	-0.068	-0.35	0.001	-0.006	-0.116	0.071	-0.074	-0.01	-0.086	-0.063	-0.012	0.045	-0.087
TJP1 (UniProt Q07157)	-0.061	0.008	0.024	-0.199	-0.092	-0.037	-0.028	-0.02	-0.025	0.073	-0.043	-0.067	0.033	-0.071	0.044	0.049	0.041	-0.158	-0.056	-0.092
STARD3NL (UniProt O95772)	0.011	-0.008	-0.007	0.027	0.075	-0.001	-0.048	0.025	-0.064	-0.006	0.018	-0.104	-0.413 (active)	-0.031	0.093	0.037	0.004	0.044	-0.013	0.035
STK39 (UniProt Q9UEW8)	-0.09	0	-0.076	-0.028	-0.108	-0.016	-0.008	-0.032	-0.031	-0.083	-0.064	0.034	-0.146	-0.028	0.069	0.063	0.051	0.003	0.003	-0.072
STRN (UniProt O43815)	-0.016	0.063	0.014	0.048	-0.068	-0.008	0.022	-0.064	0	0.021	-0.055	0.019	-0.037	0.019	-0.008	0.024	0.028	0	-0.051	-0.031
SLC30A7 (UniProt Q8NEW0)	-0.169	-0.094	-0.16	0.052	0.04	0.003	0.048	-0.026	0.023	0.107	-0.035	0.013	-0.276	-0.178	0.024	-0.024	-0.028	0.039	0.025	-0.032
TBC1D9B (UniProt Q66K14)	-0.262	-0.042	-0.055	0.053	-0.156	-0.034	0.07	-0.06	0.019	0.203	-0.194	-0.095	-0.07	-0.012	-0.085	-0.034	0.173	0.021	-0.176	-0.13
TAMM41 isoform 3 (UniProt Q96BW9)	-0.278 (active)	-0.041	-0.112	-0.005	-0.108	0.026	0.037	0.028	-0.043	-0.044	0.001	-0.052	-0.148	-0.059	0.022	0.023	0.013	-0.004	-0.125	-0.043
SLC39A1 (UniProt Q9NY26)	–	0.116	–	–	–	–	-0.17	–	–	–	–	–	–	–	–	0.181	–	–	–	–
TM7SF2 (UniProt O76062)	–	–	-0.113	-0.059	-0.25	0.018	0.035	0.046	-0.067	–	0.057	–	–	-0.276	0.119	–	–	–	–	–
